The source of these data is the supplement of paper PMC12669032.

The subject of one test is Roseburia intestinalis. The experiment in a line: growth AUC relative to DMSO control (median of replicates) (fraction); higher = more growth (less inhibition), active = hit call of the paper. The note with it: 20 µM; 24 h. The essentials:
(§1)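 Area under the growth curve was normalised to the plate median of solvent-only wells, or to row and column medians on the industrial chemical plate. Growth curves came from anaerobic gut bacterial monocultures in mGAM at 37 °C, seeded at OD600 0.05 with 20 µM compound (1% DMSO), and read at OD600 hourly for 24 h with the minimum OD set to 0. The value is the median of three biological replicates grown on separate days.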
`C#CCOC(=O)[C@@H](C)Oc1ccc(Oc2ncc(Cl)cc2F)cc1`: the “growth AUC” value is 1.06 (inactive).
Same read-out and setting: under `c1ccc2cc3c(ccc4ccccc43)cc2c1` stands 1.01 (inactive); under `CN(C)C=O`, 1.1 (inactive); under `COc1nc(N)nc(NC(C)(C)C)n1`, 0.943 (inactive).
Same read-out and setting: the same measure for `Cc1ccc(Cl)cc1`: 1 (inactive); for `O=C(O)Cc1c(Cl)ccc(Cl)c1Cl`: 0.979 (inactive); for `O=c1oc(-c2ccccc2)nc2ccccc12`: 0.979 (inactive).
The same measure, in the same setting: the same measure for `COC(=O)c1cccc(C)c1S(=O)(=O)NC(=O)Nc1nc(OCC(F)(F)F)nc(N(C)C)n1`: 0.984 (inactive).
Turning to `COc1cc(OC)nc(NC(=O)NS(=O)(=O)Nc2ccccc2C(=O)N(C)C)n1`, the “growth AUC” value was 0.981 (inactive).
For the molecule `O=S(Cc1ccc(Cl)cc1)c1ccc(Cl)cc1` (stereo not drawn), the “growth AUC” value was 1.01 (inactive).
`CCOc1ccc2c(c1)C(C)=CC(C)(C)N2`: the “growth AUC” value is 1.04 (inactive).
The same measure, in the same setting: the same measure for `CC(C)COC(=O)COc1cc(Cl)c(Cl)cc1Cl`: 1.01 (inactive); for `CN(C)C(=O)Nc1cc(C(C)(C)C)on1`: 1.03 (inactive).
Regarding `C=CCc1ccc(OC)c(OC)c1`, the “growth AUC” value was 1.03 (inactive).
For the molecule `CCNc1nc(NCC)nc(OC)n1`, the “growth AUC” value was 0.993 (inactive).
In the case of `CCOC(=O)c1nc(C(Cl)(Cl)Cl)n(-c2ccc(Cl)cc2Cl)n1`, the “growth AUC” value was 0.949 (inactive).
Regarding `Oc1ccc2ccccc2c1N=Nc1ccccc1`, the “growth AUC” value is 1.13 (inactive).
Turning to `O=C(Nc1ccc(Cl)cc1C(O)c1ccccc1)c1ccncc1` (stereo not drawn), the “growth AUC” value is 0.994 (inactive).
Regarding `CSC(=O)c1cccc2nnsc12`, the “growth AUC” value was 0.953 (inactive).
Regarding `Cc1ccc2c(c1)[C@H](Nc1nc(N)nc(C(C)F)n1)[C@@H](C)C2` (stereo partly drawn), the “growth AUC” value was 0.948 (inactive).
Take `CCOC(=O)c1cnn(C)c1S(=O)(=O)NC(=O)Nc1nc(OC)cc(OC)n1`: the “growth AUC” value is 1.08 (inactive).
For `C/C=C/C(=O)Oc1c(C(C)CCCCCC)cc([N+](=O)[O-])cc1[N+](=O)[O-]` (mixture of isomers), the “growth AUC” value was 0.809 (inactive).
Turning to `CCOC(=O)C(C)N(C(=O)c1ccccc1)c1ccc(Cl)c(Cl)c1` (stereo not drawn), the “growth AUC” value was 0.958 (inactive).
Still for that read-out and setting: the same measure for `COC(=O)c1c(Cl)ccc(Cl)c1OC`: 0.982 (inactive); for `c1ccc(Sc2ccccc2)cc1`: 1.13 (inactive); for `O=C(O)Cc1c[nH]c2ccccc12`: 1.1 (inactive).
`Cc1cc(C)c(C2=C(O)C3(CCCC3)OC2=O)c(C)c1`: the “growth AUC” value is 1.02 (inactive).
As for `CC(=O)Oc1c(Cl)c(Cl)c(Cl)c(Cl)c1Cl`, the “growth AUC” value is 1.04 (inactive).
Take `CCNc1nc(NC(C)CC)nc(OC)n1` (stereo not drawn): the “growth AUC” value was 1.07 (inactive).
Regarding `COc1cc(OC)nc(NC(=O)NS(=O)(=O)Nc2ccccc2C(=O)C2CC2)n1`, the “growth AUC” value was 1.1 (inactive).
The same measure, in the same setting: under `CCCCC(CC)COC(=O)COc1cc(Cl)c(Cl)cc1Cl` (stereo not drawn) stands 0.966 (inactive); under `CSc1nnc(C(C)(C)C)c(=O)n1/N=C/C(C)C`, 1.07 (inactive); under `CC[N+](CC)(CC(=O)Nc1c(C)cccc1C)Cc1ccccc1.O=C([O-])c1ccccc1`, 1.02 (inactive).
`CCCCOCCOCCOCc1cc2c(cc1CCC)OCO2`: the “growth AUC” value was 1 (inactive).
`CC(C)N(C(=O)CS(=O)(=O)[O-])c1ccc(F)cc1.[Na+]`: the “growth AUC” value is 1.03 (inactive).
For the molecule `CN(C)C(=O)Nc1ccc(Oc2ccc(Cl)cc2)cc1`, the “growth AUC” value is 0.874 (inactive).
As to `[S]`, the “growth AUC” value is 0.952 (inactive).
As to `COC(=O)c1csc(C)c1S(=O)(=O)NC(=O)n1nc(OC)n(C)c1=O`, the “growth AUC” value is 0.974 (inactive).
On to `COc1c(Cl)ccc(Cl)c1C(=O)O`, for which the “growth AUC” value is 0.976 (inactive).

The next test relates to Streptococcus salivarius. The description is as above. The note with it: 20 µM; 24 h. The essentials: as §1
With `C#CCOC(=O)[C@@H](C)Oc1ccc(Oc2ncc(Cl)cc2F)cc1`, the “growth AUC” value is 0.959 (inactive).
As to `c1ccc2cc3c(ccc4ccccc43)cc2c1`, the “growth AUC” value was 0.962 (inactive).
On the same count and under the same terms, the same measure for `CN(C)C=O`: 0.999 (inactive); for `COc1nc(N)nc(NC(C)(C)C)n1`: 1.03 (inactive).
In the case of `Cc1ccc(Cl)cc1`, the “growth AUC” value was 1.02 (inactive).
`O=C(O)Cc1c(Cl)ccc(Cl)c1Cl`: the “growth AUC” value is 1.01 (inactive).
Regarding `O=c1oc(-c2ccccc2)nc2ccccc12`, the “growth AUC” value is 0.981 (inactive).
Regarding `COC(=O)c1cccc(C)c1S(=O)(=O)NC(=O)Nc1nc(OCC(F)(F)F)nc(N(C)C)n1`, the “growth AUC” value is 0.984 (inactive).
Same read-out and setting: under `COc1cc(OC)nc(NC(=O)NS(=O)(=O)Nc2ccccc2C(=O)N(C)C)n1` stands 0.99 (inactive); under `O=S(Cc1ccc(Cl)cc1)c1ccc(Cl)cc1` (stereo not drawn), 0.984 (inactive); under `CCOc1ccc2c(c1)C(C)=CC(C)(C)N2`, 1.06 (inactive).
Same read-out and setting: under `CC(C)COC(=O)COc1cc(Cl)c(Cl)cc1Cl` stands 0.958 (inactive); under `CN(C)C(=O)Nc1cc(C(C)(C)C)on1`, 1 (inactive); under `C=CCc1ccc(OC)c(OC)c1`, 1.02 (inactive).
The same measure, in the same setting: the same measure for `CCNc1nc(NCC)nc(OC)n1`: 1.01 (inactive); for `CCOC(=O)c1nc(C(Cl)(Cl)Cl)n(-c2ccc(Cl)cc2Cl)n1`: 0.992 (inactive); for `Oc1ccc2ccccc2c1N=Nc1ccccc1`: 0.914 (inactive).
Regarding `O=C(Nc1ccc(Cl)cc1C(O)c1ccccc1)c1ccncc1` (stereo not drawn), the “growth AUC” value was 1 (inactive).
Consider `CSC(=O)c1cccc2nnsc12`, for which the “growth AUC” value is 0.968 (inactive).
As to `Cc1ccc2c(c1)[C@H](Nc1nc(N)nc(C(C)F)n1)[C@@H](C)C2` (stereo partly drawn), the “growth AUC” value is 1.01 (inactive).
The same measure, in the same setting: under `CCOC(=O)c1cnn(C)c1S(=O)(=O)NC(=O)Nc1nc(OC)cc(OC)n1` stands 1.01 (inactive); under `C/C=C/C(=O)Oc1c(C(C)CCCCCC)cc([N+](=O)[O-])cc1[N+](=O)[O-]` (mixture of isomers), 0.301 (active).
Turning to `CCOC(=O)C(C)N(C(=O)c1ccccc1)c1ccc(Cl)c(Cl)c1` (stereo not drawn), the “growth AUC” value is 0.947 (inactive).
For `COC(=O)c1c(Cl)ccc(Cl)c1OC`, the “growth AUC” value is 1.04 (inactive).
Still for that read-out and setting: under `c1ccc(Sc2ccccc2)cc1` stands 0.994 (inactive); under `O=C(O)Cc1c[nH]c2ccccc12`, 1.01 (inactive).
For `Cc1cc(C)c(C2=C(O)C3(CCCC3)OC2=O)c(C)c1`, the “growth AUC” value was 0.985 (inactive).
As to `CC(=O)Oc1c(Cl)c(Cl)c(Cl)c(Cl)c1Cl`, the “growth AUC” value was 0.909 (inactive).
For the molecule `CCNc1nc(NC(C)CC)nc(OC)n1` (stereo not drawn), the “growth AUC” value was 1.02 (inactive).
As for `COc1cc(OC)nc(NC(=O)NS(=O)(=O)Nc2ccccc2C(=O)C2CC2)n1`, the “growth AUC” value is 0.955 (inactive).
In the case of `CCCCC(CC)COC(=O)COc1cc(Cl)c(Cl)cc1Cl` (stereo not drawn), the “growth AUC” value was 1 (inactive).
With `CSc1nnc(C(C)(C)C)c(=O)n1/N=C/C(C)C`, the “growth AUC” value is 1 (inactive).
Consider `CC[N+](CC)(CC(=O)Nc1c(C)cccc1C)Cc1ccccc1.O=C([O-])c1ccccc1`, for which the “growth AUC” value is 1.01 (inactive).
Take `CCCCOCCOCCOCc1cc2c(cc1CCC)OCO2`: the “growth AUC” value was 1.03 (inactive).
On to `CC(C)N(C(=O)CS(=O)(=O)[O-])c1ccc(F)cc1.[Na+]`, for which the “growth AUC” value is 0.973 (inactive).
As to `CN(C)C(=O)Nc1ccc(Oc2ccc(Cl)cc2)cc1`, the “growth AUC” value was 0.94 (inactive).
As to `[S]`, the “growth AUC” value is 0.997 (inactive).
With `COC(=O)c1csc(C)c1S(=O)(=O)NC(=O)n1nc(OC)n(C)c1=O`, the “growth AUC” value was 0.931 (inactive).
For the molecule `COc1c(Cl)ccc(Cl)c1C(=O)O`, the “growth AUC” value is 1.03 (inactive).
